Test results reported in the supplement of paper PMC4022240.
± gives the standard deviation.

T1: HaloTag-ATRX ADD domain (163-292)
T1 chain: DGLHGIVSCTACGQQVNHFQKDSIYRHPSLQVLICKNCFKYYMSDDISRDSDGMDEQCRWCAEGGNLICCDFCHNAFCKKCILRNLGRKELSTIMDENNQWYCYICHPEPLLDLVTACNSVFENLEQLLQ


Columns and labels:
Experiment in all cases: peptide microarray binding signal (635 nm), min-max normalized on array (fraction of array maximum); higher = stronger binding
[1] = target: T1, HaloTag-ATRX ADD domain (163-292)
Method in brief: (§1)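 Within each library, mean intensities of triplicate spots were min-max scaled to give the binding signal. The spots were histone 13-mer peptide–cellulose conjugates on nitrocellulose with a Cy3 tracer, blocked overnight at 4°C. They were then probed for 1 h at 4°C using biotin-labelled HaloTag reader fusions (10 nM to 1 μM) with streptavidin-Alexa Fluor 647 or rabbit histone antibodies (1:10,000 to 1:2,000) with anti-rabbit Alexa 647, and scanned at 635 nm for signal and 532 nm for misprints on an Axon GenePix 4000B.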

[2] = target: HaloTag-ING2 PHD (mouse Ing2 200-280)
Method in brief: as §1

[3] = target: anti-H3K4me3 antibody ab8580
Method in brief: as §1

[4] = target: anti-H3K9me3 antibody ab8898
Method in brief: as §1

[5] = peptide region: Unmod H3 variant, binder concentration: 50 nM
[6] = peptide region: Unmod H3 variant, binder concentration: 500 nM
[7] = peptide region: Unmod H3 variant, binder concentration: 10 nM
[8] = peptide region: Unmod H3 variant, binder concentration: 100 nM
[9] = peptide region: Unmod H3 variant, binder concentration: 1:2,000 dilution
[10] = peptide region: Unmod H3 variant, binder concentration: 1:10,000 dilution
[11] = peptide region: Unmod H4 variant, binder concentration: 50 nM
[12] = peptide region: Unmod H4 variant, binder concentration: 500 nM
[13] = peptide region: Unmod H4 variant, binder concentration: 10 nM
[14] = peptide region: Unmod H4 variant, binder concentration: 100 nM
[15] = peptide region: Unmod H4 variant, binder concentration: 1:2,000 dilution
[16] = peptide region: Unmod H4 variant, binder concentration: 1:10,000 dilution

Row | Binder | peptide microarray binding signal [1, 5] | peptide microarray binding signal [1, 6] | peptide microarray binding signal [2, 7] | peptide microarray binding signal [2, 8] | peptide microarray binding signal [3, 9] | peptide microarray binding signal [3, 10] | peptide microarray binding signal [4, 9] | peptide microarray binding signal [4, 10] | peptide microarray binding signal [1, 11] | peptide microarray binding signal [1, 12] | peptide microarray binding signal [2, 13] | peptide microarray binding signal [2, 14] | peptide microarray binding signal [3, 15] | peptide microarray binding signal [3, 16] | peptide microarray binding signal [4, 15] | peptide microarray binding signal [4, 16]
1 | ALQEACEAYLVGL [Unmod H3 variant A L Q E A C E A Y L V G L] | 0.00166 ± 5.9e-05 | 0.00148 ± 3.6e-05 | 0.00179 ± 2.8e-05 | 0.00163 ± 4.4e-05 | 0.0004342 ± 4.3e-06 | 0.000628 ± 6.7e-06 | 0.000393 ± 1.4e-05 | 0.000519 ± 5.6e-06 | – | – | – | – | – | – | – | –
2 | ALQEASEAYLVGL [Unmod H3 variant A L Q E A S E A Y L V G L] | 0.001818 ± 8.5e-06 | 0.00233 ± 5.1e-05 | 0.00292 ± 5.6e-05 | 0.00206 ± 7.3e-05 | 0.0004719 ± 4.7e-06 | 0.000799 ± 8.3e-06 | 0.000453 ± 1.5e-05 | 0.000634 | – | – | – | – | – | – | – | –
3 | GGKGLGKGGAKRH [Unmod H4 variant G G K G L G K G G A K R H] | – | – | – | – | – | – | – | – | 0.00373 ± 6.8e-05 | 0.011 ± 0.0003 | 0.0132 ± 0.0071 | 0.0147 ± 0.00057 | 0.000547 ± 1.1e-05 | 0.00114 ± 2.3e-05 | 0.0003775 ± 3.7e-06 | 0.00075 ± 7.9e-06
4 | GKGGAKRHRKVLR [Unmod H4 variant G K G G A K R H R K V L R] | – | – | – | – | – | – | – | – | 0.00508 ± 0.0001 | 0.0113 ± 0.00031 | 0.00292 ± 0.00011 | 0.00836 ± 0.00085 | 0.000472 ± 9.3e-06 | 0.000856 ± 1.8e-05 | 0.000302 ± 3.1e-06 | 0.00075 ± 7.9e-06
5 | KRHRKVLRDNIQG [Unmod H4 variant K R H R K V L R D N I Q G] | – | – | – | – | – | – | – | – | 0.00636 ± 0.00015 | 0.0147 ± 0.00085 | 0.00549 ± 9.7e-05 | 0.0208 ± 0.0048 | 0.000774 ± 7e-06 | 0.00114 ± 1.2e-05 | 0.000604 ± 4.7e-05 | 0.00104 ± 2.8e-05
6 | RVTIMPKDIQLAR [Unmod H3 variant R V T I M P K D I Q L A R] | 0.00552 ± 9e-05 | 0.0187 ± 0.001 | 0.0177 ± 0.00085 | 0.0422 ± 0.0028 | 0.00585 ± 0.00079 | 0.00782 ± 0.00068 | 0.00403 ± 0.00079 | 0.00375 ± 0.00014 | – | – | – | – | – | – | – | –
7 | ATKAARKSAPATG [Unmod H3 variant A T K A A R K S A P A T G] | 0.00646 ± 0.00048 | 0.0104 ± 0.0015 | 0.00776 ± 0.00056 | 0.015 ± 0.0022 | 0.00119 ± 3.4e-05 | 0.001712 ± 1.6e-05 | 0.00142 ± 9.9e-05 | 0.00127 ± 1.3e-05 | – | – | – | – | – | – | – | –
8 | QDFKTDLRFQSSA [Unmod H3 variant Q D F K T D L R F Q S S A] | 0.00483 ± 6.5e-05 | 0.011 ± 0.00018 | 0.00973 ± 0.00021 | 0.0168 ± 0.0012 | 0.00276 ± 8.1e-05 | 0.00542 ± 0.0011 | 0.00157 ± 6.5e-05 | 0.00202 ± 3.2e-05 | – | – | – | – | – | – | – | –
9 | IQGITKPAIRRLA [Unmod H4 variant I Q G I T K P A I R R L A] | – | – | – | – | – | – | – | – | 0.0496 ± 0.0034 | 0.0842 ± 0.0024 | 0.0565 ± 0.0092 | 0.119 ± 0.019 | 0.0125 ± 0.0012 | 0.0159 ± 0.0013 | 0.00663 ± 0.00078 | 0.00957 ± 0.00076
10 | ATKAARKSAPSTG [Unmod H3 variant A T K A A R K S A P S T G] | 0.00285 ± 0.00016 | 0.00757 ± 0.00026 | 0.0164 ± 0.0095 | 0.00943 ± 0.00062 | 0.00109 ± 3.3e-05 | 0.001312 ± 1.3e-05 | 0.000695 ± 2.7e-05 | 0.000923 ± 9.6e-06 | – | – | – | – | – | – | – | –
11 | RKSAPSTGGVKKP [Unmod H3 variant R K S A P S T G G V K K P] | 0.002821 ± 2.4e-05 | 0.0103 ± 0.00037 | 0.00674 ± 8.2e-05 | 0.0212 ± 0.0031 | 0.000963 ± 5e-05 | 0.000799 ± 8.3e-06 | 0.000468 ± 9e-06 | 0.000634 | – | – | – | – | – | – | – | –
12 | ATGGVKKPHRYRP [Unmod H3 variant A T G G V K K P H R Y R P] | 0.00552 ± 0.0011 | 0.00938 ± 0.0008 | 0.00537 ± 0.00055 | 0.0186 ± 0.0068 | 0.000585 ± 3.7e-05 | 0.000456 ± 1.3e-05 | 0.000227 ± 7.1e-06 | 0.000461 ± 8.7e-06 | – | – | – | – | – | – | – | –
13 | RKSAPATGGVKKP [Unmod H3 variant R K S A P A T G G V K K P] | 0.00398 ± 4.1e-05 | 0.0111 ± 0.0002 | 0.008 ± 0.00021 | 0.021 ± 0.00036 | 0.000831 ± 5.9e-05 | 0.001312 ± 1.3e-05 | 0.000529 ± 1.3e-05 | 0.000692 ± 7.3e-06 | – | – | – | – | – | – | – | –
14 | AIHAKRVTIMPKD [Unmod H3 variant A I H A K R V T I M P K D] | 0.00414 ± 0.00014 | 0.0132 ± 0.00021 | 0.00507 ± 0.00019 | 0.0196 ± 0.0021 | 0.000849 ± 2.3e-05 | 0.00211 | 0.000513 ± 1.3e-05 | 0.000692 ± 7.3e-06 | – | – | – | – | – | – | – | –
15 | PFQRLVREIAQDF [Unmod H3 variant P F Q R L V R E I A Q D F] | 0.0275 ± 0.0017 | 0.0328 ± 0.0016 | 0.01385 ± 8.4e-05 | 0.0259 ± 0.0054 | 0.00315 ± 0.00022 | 0.00759 ± 0.00028 | 0.00316 ± 0.00013 | 0.00427 ± 5.7e-05 | – | – | – | – | – | – | – | –
16 | GGVKRISGLIYEE [Unmod H4 variant G G V K R I S G L I Y E E] | – | – | – | – | – | – | – | – | 0.00323 ± 0.00011 | 0.0107 ± 0.006 | 0.00507 ± 0.0008 | 0.0272 ± 0.027 | 0.000755 ± 7e-05 | 0.00126 ± 5.7e-05 | 0.000664 ± 7.4e-05 | 0.000923 ± 3.4e-05
17 | VGLFEDTNLCAIH [Unmod H3 variant V G L F E D T N L C A I H] | 0.00179 ± 3.6e-05 | 0.0031 ± 4.8e-05 | 0.002686 ± 1.5e-05 | 0.00241 ± 4e-05 | 0.000472 ± 9.3e-06 | 0.000628 ± 6.7e-06 | 0.000287 ± 7.8e-06 | 0.000807 | – | – | – | – | – | – | – | –
18 | VREIAQDFKTDLR [Unmod H3 variant V R E I A Q D F K T D L R] | 0.00495 ± 9.5e-05 | 0.0115 ± 0.00061 | 0.00853 ± 0.00018 | 0.0134 ± 0.00073 | 0.00247 ± 5.5e-05 | 0.00474 ± 0.00018 | 0.00248 ± 0.00019 | 0.00259 ± 9.2e-05 | – | – | – | – | – | – | – | –
19 | SGRGKGGKGLGKG [Unmod H4 variant S G R G K G G K G L G K G] | – | – | – | – | – | – | – | – | 0.00426 ± 0.00016 | 0.009 ± 0.00081 | 0.00412 ± 0.00013 | 0.0136 ± 0.0012 | 0.000831 ± 3.2e-05 | 0.00108 ± 1.9e-05 | 0.000438 ± 8.5e-06 | 0.000692 ± 7.3e-06
20 | VLRDNIQGITKPA [Unmod H4 variant V L R D N I Q G I T K P A] | – | – | – | – | – | – | – | – | 0.0154 ± 0.00068 | 0.0293 ± 0.0022 | 0.0201 ± 0.00092 | 0.0672 ± 0.0023 | 0.0064 ± 0.00045 | 0.0089 ± 0.0011 | 0.00264 ± 0.00015 | 0.00323 ± 9.4e-05
